High-throughput results (PubChem)
Giardia kill = kills Giardia lamblia; Giardia lamblia trophozoite viability; activity change, % at 7.66 µM, hits read low; 340,000 tested, 0.15% active; in the data active = activity change below about -80%; inconclusive = between about -30% and that limit;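 also: parasites exposed to compound for two days anaerobically before the ATP read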
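Giardia trophozoites, 100 cells per well, were exposed to compounds for 48 hrs at 37 deg C under anaerobic conditions; viability was then read as ATP content by bioluminescence after 15-30 min at room temperature.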
Coupling enz = coupling enzyme interference in Giardia aldolase counter-screen; 290,000 tested, 0.67% active; activity change, negative = inhibition, % at 58.2 µM, hits read low; coupling enzyme system counterscreen, AmpLite Red fluorescence; AID 2472; in the data active = activity change below about -30%
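Counterscreen lacking aldolase: glyceraldehyde-3-phosphate coupling-enzyme reagent preincubated 10 min at RT with compound (at 57.5 uM final), then substrate/coupling system with AmpLite Red added; fluorescence read at 525/598 nm after 20 min RT.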
Sfp PPTase inh = Sfp phosphopantetheinyl transferase inhibition; Q9F4F7; Biochemical Sfp PPTase activity, qHTS; Potency, µM, actives largely listed as inhibitors; 310,000 tested, 3.5% active; AID 1490;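 also: the enzyme is Sfp with the accession as filed and its product quenches rhodamine fluorescence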
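Fluorescence-quenching assay with 15 nM Sfp, 5 uM rhodamine-CoA and 12.5 uM BHQ-2-labelled ybbR peptide in pH 7.6 Hepes/MgCl2 buffer. Enzyme was pre-incubated with compound for 15 min at room temperature. Rate was taken from the 30-min fluorescence change (525/598 nm).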
ELG1 DNA repair = ELG1-dependent DNA repair inhibition; AID 504467; Potency, µM (highest dose often 46.1 µM), usual class: inhibitors; 330,000 tested, 2.3% active; HEK293T ELG1-luciferase reporter, luminescence, 16 h; DNA damage induced by 5-fluorouridine; also: nearly all actives have a fitted effect of over 55% in size
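Cells (2,000 per well) received 5-fluorouridine plus test compound or DMSO and were incubated 16 hr at 37 °C, 5% CO2. Luciferase activity was read by luminescence 30 min after ONE-Glo addition; signal suppression marked inhibition of damage-induced ELG1 function.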
Each line names hits and unclear results; the compound was inactive in the other large screens; ! = not confirmed by another sample. An excerpt weighted towards active compounds, which were near 5.5% of everything screened. Unless noted, calls follow the shape of the dose curve; as a rule, active = well fitted curve in the direction sought with a large enough effect; inconclusive = small, poorly fitted or top-dose-only effect, or another doubt; inactive = no such curve, though single readings can be large; an effect the other way counts as inactive or inconclusive.

c1ccc(COc2ccc(OCCN3CCCCC3)cc2)cc1	Sfp PPTase inh 50µM, ELG1 DNA repair inconclusive
C#CCn1cc(Cl)cc(C(=O)Nc2ccccc2)c1=O	ELG1 DNA repair inconclusive
O=C(Cc1ccccc1[N+](=O)[O-])NCC1(c2cccc3c2OCO3)OCCO1	none (no result: Coupling enz, Sfp PPTase inh, ELG1 DNA repair)
Nc1ccn(CC(=O)NCc2ccc3[nH]ccc3c2)c(=O)n1	none (no result: Coupling enz, Sfp PPTase inh)
CC1(C)N([O-])c2cc([N+](=O)[O-])ccc2[N+]1=O	Coupling enz -63, Sfp PPTase inh 1.6µM
COc1ccc(/C=C(\C#N)C(=O)N2COCC2(C)C)cc1	ELG1 DNA repair inconclusive
O=C(OC1Cc2c(O)cc(O)cc2OC1c1cc(O)c(O)c(O)c1-c1c(C2Oc3cc(O)cc(O)c3CC2O)cc(O)c(O)c1O)c1cc(O)c(O)c(O)c1 (stereo not given)	Sfp PPTase inh 40µM (no result: Giardia kill, ELG1 DNA repair)
COc1cc(/C=C2\CCCc3c2nc2ccccc2c3C(=O)O)cc([N+](=O)[O-])c1O	none
CCCCCCc1c(C[C@H](N)C(=O)O)o[nH]c1=O	none (no result: Giardia kill, ELG1 DNA repair)
CC(=O)N(C1=C(N)C(=O)c2ccccc2C1=O)C(C)C	Coupling enz -43, Sfp PPTase inh inconclusive, ELG1 DNA repair 23µM
Cc1nnc(NC(=O)c2sc3nc(-c4cccs4)cc(C(F)(F)F)c3c2N)s1	ELG1 DNA repair inconclusive
CCCN(CCC)C(=O)c1cc(-c2ccc3c(c2)OCO3)nc2ccccc12	ELG1 DNA repair 18µM
Cc1cccc(OCCSc2nc(N)cc(N)n2)c1	Sfp PPTase inh 45µM, ELG1 DNA repair inconclusive
Cc1cc(C(=O)Cn2nc(C(=O)O)c3ccccc3c2=O)c(C)n1CCc1ccc(Cl)cc1	ELG1 DNA repair 8.2µM
CCC1(c2ccccc2)NC(=O)N(CC(=O)Nc2ccc(S(=O)(=O)Nc3ncccn3)cc2)C1=O (stereo not given)	none (no result: Coupling enz, Sfp PPTase inh)
N#CC1=C(N)OC2=C(C(=O)CCC2)C1c1ccccc1 (stereo not given)	none
O=C(CS(=O)c1ccc(C(F)(F)F)cc1[N+](=O)[O-])Oc1ccccc1 (stereo not given)	Coupling enz -39, ELG1 DNA repair inconclusive
Cn1cc(C(=O)c2ccc(Cl)cc2Cl)cc1C(=O)N/N=C(\N)COc1ccc(F)cc1	none
O=C(Nc1nc(-c2ccc(S(=O)(=O)N3CCCCCC3)cc2)cs1)c1ccccc1	ELG1 DNA repair 7.3µM
Cc1ccc(NC(=O)CN2C(=O)N/C(=C/c3cccn3-c3ccc(C(=O)O)cc3)C2=O)cc1	Sfp PPTase inh 50µM
COc1ccc(-n2c(COc3cccc4ccccc34)nnc2SCC#N)cc1	ELG1 DNA repair inconclusive
C=CCN1C(=O)c2ccc(C(=O)N(C)Cc3ccc(C)o3)cc2C1=O	none (no result: Coupling enz, Sfp PPTase inh)
CCSC1=C(C#N)C(c2ccc(C)o2)CC(=O)N1 (stereo not given)	none
CC1=CC2=NC(=O)/C(=C\c3cccn3CCOc3cccc(C)c3)C(=N)N2O1	Sfp PPTase inh inconclusive, ELG1 DNA repair 23µM
C[C@@H](NC(=O)c1nc[nH]c1C(=O)NCc1ccc(CNC(=O)OC(C)(C)C)cc1)c1ccccc1	ELG1 DNA repair inconclusive (no result: Coupling enz, Sfp PPTase inh)
COC(=O)CC1Oc2cc3oc4c(c3cc2O1)C(=O)CC(C)(C)C4 (stereo not given)	none (no result: Giardia kill, ELG1 DNA repair)
COc1cc(OC)c(OC)cc1/C=N/n1c(COc2ccccc2)n[nH]c1=S	Sfp PPTase inh 45µM
O=C(N/N=C/c1ccc2c(c1)OCO2)c1cc(-c2ccc(F)cc2)nc2ccccc12	Sfp PPTase inh 45µM
C/C=C/c1ccc(OCC(=O)Nc2cc(OC)c(OC)c(OC)c2)c(OC)c1	ELG1 DNA repair 15µM
CSc1ccc(C(=O)N2CCC(CCC(=O)NCc3ccc(F)cc3)CC2)cc1	ELG1 DNA repair inconclusive
CCn1c(CSc2nnc3ccccn23)nc2cc(C(=O)O)ccc21	none
CCN(CC(=O)Nc1ccc(NC(C)=O)cc1)C(=O)/C=C/c1c(C)nn(-c2ccc(F)cc2)c1C	ELG1 DNA repair 8.2µM (no result: Coupling enz)
Cc1cc(C)n(-c2nnc(C)c(=O)[nH]2)n1	Sfp PPTase inh 63.1µM
CCCCn1c(SCC(=O)c2ccc3c(c2)NC(=O)CO3)nc2cc(S(N)(=O)=O)ccc21	Sfp PPTase inh inconclusive, ELG1 DNA repair 16µM
COc1ccc(OC)c(-c2csc(NC(=O)c3ccc(F)cc3)n2)c1	ELG1 DNA repair inconclusive
CCOC(=O)CSC1=C(C#N)C(c2ccccc2F)C(C(C)=O)=C(C)N1 (stereo not given)	Sfp PPTase inh 63µM
Nc1nc(=S)n(-c2ccccc2)[nH]1	Sfp PPTase inh 28µM
COc1cc(/C=C/c2ccc3cccc(O)c3n2)cc(Cl)c1OC	Sfp PPTase inh 50.1µM, ELG1 DNA repair inconclusive
COC(=O)[C@H]1[C@H]2C[C@@H]3c4[nH]c5cc(OC)ccc5c4CCN3C[C@H]2C[C@@H](OC(=O)c2cc(OC)c(OC)c(OC)c2)[C@@H]1OC	ELG1 DNA repair 10µM (no result: Coupling enz)
COc1ccc(NS(=O)(=O)c2ccc3nc(COc4ccc5ccccc5c4)[nH]c3c2)cc1	ELG1 DNA repair 23µM
Cc1ccc(NC(=O)Nc2cccnc2)cc1NC(=O)Nc1cccnc1	ELG1 DNA repair 8.2µM
COc1cc(/C=C/C(=O)OCC(=O)NC(=O)C2COc3ccccc3O2)ccc1OC(F)F (stereo not given)	none (no result: Coupling enz, Sfp PPTase inh)
Cc1ccc(NC(=O)CN2C(=O)N/C(=C/c3ccco3)C2=O)cc1	Sfp PPTase inh 45µM
O=C1C2=CC[C@H]3C(=O)N(Cc4ccccc4)C(=O)[C@@H]3[C@@H]2[C@H](O)[C@@H]2O[C@H]12	Sfp PPTase inh inconclusive (no result: Giardia kill, ELG1 DNA repair)
Nc1ccccc1C(=O)CC(N)C(=O)O (stereo not given)	Sfp PPTase inh 100µM! (no result: Giardia kill, ELG1 DNA repair)
COc1cccc(Cn2c(=O)c(C)nc3cnc(OC)nc32)c1	none (no result: Giardia kill, ELG1 DNA repair)
COCCNC(=O)c1c[nH]c2ccc(S(=O)(=O)N3CCC4(CC3)OCCO4)cc2c1=O	none
Cc1cccc2sc(NC(=O)C3CCCO3)nc12 (stereo not given)	ELG1 DNA repair inconclusive
COc1cccc(NC(=O)N2CCCC2C(=O)NC23CC4CC(CC(C4)C2)C3)c1 (stereo not given)	ELG1 DNA repair inconclusive
COc1cc(OC)c(N(C)S(=O)(=O)c2cccc(C(=O)Nc3nc(C)cs3)c2)cc1Cl	ELG1 DNA repair 18µM (no result: Coupling enz, Sfp PPTase inh)
CCC(C)c1ccc(NC(=S)Nc2ccc(OC)c(OC)c2)cc1 (stereo not given)	none
O=C1/C(=C\c2ccco2)SC(=S)N1c1ccc(O)cc1	Sfp PPTase inh 16µM
Cn1cccc1C1C(C#N)=C(N)OC2=C1C(=O)CCC2 (stereo not given)	Coupling enz -34.2, Sfp PPTase inh 39.8µM
O=C(CCC(=O)N1CCN(S(=O)(=O)c2ccc([N+](=O)[O-])cc2)CC1)N1CCOCC1	none (no result: Coupling enz, Sfp PPTase inh)
CCOc1ccc(NC(=O)CN(C)C(=O)C(C)Oc2ccc(Cl)cc2)cc1OCC (stereo not given)	none (no result: Coupling enz, Sfp PPTase inh, ELG1 DNA repair)
O=C1NC(=S)NC(=O)C1=Cc1ccccc1C(=O)O	none (no result: Coupling enz, Sfp PPTase inh, ELG1 DNA repair)
COc1ccc(C2NC(=O)c3sc(=S)n(-c4ccccc4)c3N2)cc1 (stereo not given)	Sfp PPTase inh 50.1µM
COc1ccc(C(=O)NC(=S)Nc2ccc(S(N)(=O)=O)cc2)cc1	Sfp PPTase inh inconclusive
CN1CCN(C(=O)c2sc(=S)n(-c3ccccc3)c2N)CC1	Coupling enz -48
COc1ccc(-n2nc3c(c2NC(=O)COc2cccc(OC)c2)CS(=O)(=O)C3)cc1	Sfp PPTase inh 50µM (no result: Coupling enz)
O=C(O)CCCC(=O)Nc1ccc(OCc2nc3ccccc3s2)cc1	Sfp PPTase inh 8.9µM, ELG1 DNA repair inconclusive
CCOc1ccc(S(=O)(=O)NCCC(=O)Nc2cccc(C(=O)OC)c2)cc1	ELG1 DNA repair inconclusive
